Drawing on PubChem BioAssay, this text covers composite z-score and z-score for 13 molecules.

Calls of active or inactive are those of the source.

Assay [1] has as its system Plasmodium falciparum Sir2 (PF13_0152, Sir2A). Kind of assay: Plasmodium falciparum Sir2A binding compounds – biochemical, small-molecule microarray, 635 nm fluorescence, primary screen (AID 1098).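 Note: score merges spot fluorescence intensity with its signal-to-noise ratio.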 The settings on record: fluorescence 635 nm, higher = more signal.
Assay [2] is described as follows: probe aDKK1 binding to arrayed compounds – biochemical, biotinylated probe, 635/667 nm fluorescence, primary screen (AID 1099).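 Note: score merges 667nm spot fluorescence with signal to noise across triplicate slides; reference of the scale not given here.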 The note with it: small-molecule microarray, higher = more signal.
A short description of assay [3]: probe aCHRDL2 binding to arrayed compounds – biochemical, biotinylated probe, 635/667 nm fluorescence, primary screen (AID 1100). The settings on record: small-molecule microarray, higher = more signal.
Assay [4] can be described thus: change in splice reporter luminescence, either direction, cell-based, HEK293, spliceosome inhibition project, primary screen (AID 1101).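 Note: HEK293 cells carrying a splicing-competent luciferase reporter gene; test concentration not given here.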 The note with it: HEK293 splicing luciferase reporter, 24 h, higher = more signal, called active from +8 up or from −8 down.
For assay [5], the target named is Fibroblast growth factor 10 (Homo sapiens) (UniProt O15520). Description: compounds binding fibroblast growth factor 10 – biochemical, small-molecule microarray, 635 nm fluorescence, primary screen (AID 1102). The note with it: FGF10 binding, fluorescence 635 nm, higher = more signal.
Assay [6] has as its system glycogen synthase kinase-3 (GSK3A per assay name; protocol says GSK3B). Kind of assay: compounds binding glycogen synthase kinase-3 – biochemical, small-molecule microarray, 635 nm fluorescence, GSK3A, primary screen (AID 1103). Note: the record names both GSK3A and GSK3B. The note with it: fluorescence 635 nm, higher = more signal.
Assay [7] deals with Epidermal growth factor receptor (Homo sapiens) (UniProt P00533). Kind of assay: compounds binding epidermal growth factor receptor – biochemical, small-molecule microarray, 635 nm fluorescence, primary screen (AID 1104).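 Note: score merges 667 nm emission intensity with spot signal to noise over triplicate slides.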 The note with it: EGFR binding, higher = more signal.
For assay [8], the target named is Follistatin-related protein 3 (Homo sapiens) (UniProt O95633). Kind of assay: compounds binding follistatin-related protein 3 – biochemical, small-molecule microarray, 635 nm fluorescence, primary screen (AID 1105).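 Note: score merges emission near 667 nm and signal to noise per printed spot across three slides.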 The settings on record: FSTL3 binding, higher = more signal.
Assay [9] deals with Dickkopf-related protein 1 (Homo sapiens) (UniProt O94907). Description: small molecules binding DKK1 protein – biochemical, small-molecule microarray, 635 nm fluorescence scan, primary screen (AID 1106).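 Note: score merges emission near 667 nm with signal to noise over three replicate slides.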 The note with it: higher = more signal.
In assay [10] the test system is Inhibin beta A chain (activin A). Description: small molecules binding activin A – biochemical, small-molecule microarray, 635 nm fluorescence scan, primary screen (AID 1107).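 Note: mouse activin A protein probed at 4.33 µg/mL on printed slides; score merges bound-protein fluorescence near 667 nm with spot signal-to-noise.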 The note with it: INHBA, higher = more signal.

Chain of Follistatin-related protein 3 (Homo sapiens) (O95633 whole entry, looked up): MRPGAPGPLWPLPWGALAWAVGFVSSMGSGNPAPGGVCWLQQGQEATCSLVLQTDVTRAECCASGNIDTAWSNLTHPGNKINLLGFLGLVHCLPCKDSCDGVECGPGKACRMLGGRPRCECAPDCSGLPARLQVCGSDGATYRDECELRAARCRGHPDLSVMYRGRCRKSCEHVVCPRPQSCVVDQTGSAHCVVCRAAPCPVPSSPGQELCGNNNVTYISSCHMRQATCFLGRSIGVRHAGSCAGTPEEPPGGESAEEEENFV
Chain of Dickkopf-related protein 1 (Homo sapiens) (O94907 whole entry, looked up): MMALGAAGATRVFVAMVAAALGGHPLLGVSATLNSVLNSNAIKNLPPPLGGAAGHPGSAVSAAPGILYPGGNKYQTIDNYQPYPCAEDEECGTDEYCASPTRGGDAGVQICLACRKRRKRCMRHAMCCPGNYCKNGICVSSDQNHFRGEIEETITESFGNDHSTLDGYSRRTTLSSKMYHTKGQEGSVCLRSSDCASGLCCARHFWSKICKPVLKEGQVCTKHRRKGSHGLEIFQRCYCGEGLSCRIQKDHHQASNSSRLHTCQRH
Chain of Fibroblast growth factor 10 (Homo sapiens) (O15520 whole entry, looked up): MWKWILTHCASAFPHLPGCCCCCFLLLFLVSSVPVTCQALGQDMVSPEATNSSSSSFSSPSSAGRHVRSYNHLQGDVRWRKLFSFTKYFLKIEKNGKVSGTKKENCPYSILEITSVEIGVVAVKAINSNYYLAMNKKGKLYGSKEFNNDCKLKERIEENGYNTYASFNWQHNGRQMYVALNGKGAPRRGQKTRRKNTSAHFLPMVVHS
Chain of Epidermal growth factor receptor (Homo sapiens) (P00533 whole entry, looked up): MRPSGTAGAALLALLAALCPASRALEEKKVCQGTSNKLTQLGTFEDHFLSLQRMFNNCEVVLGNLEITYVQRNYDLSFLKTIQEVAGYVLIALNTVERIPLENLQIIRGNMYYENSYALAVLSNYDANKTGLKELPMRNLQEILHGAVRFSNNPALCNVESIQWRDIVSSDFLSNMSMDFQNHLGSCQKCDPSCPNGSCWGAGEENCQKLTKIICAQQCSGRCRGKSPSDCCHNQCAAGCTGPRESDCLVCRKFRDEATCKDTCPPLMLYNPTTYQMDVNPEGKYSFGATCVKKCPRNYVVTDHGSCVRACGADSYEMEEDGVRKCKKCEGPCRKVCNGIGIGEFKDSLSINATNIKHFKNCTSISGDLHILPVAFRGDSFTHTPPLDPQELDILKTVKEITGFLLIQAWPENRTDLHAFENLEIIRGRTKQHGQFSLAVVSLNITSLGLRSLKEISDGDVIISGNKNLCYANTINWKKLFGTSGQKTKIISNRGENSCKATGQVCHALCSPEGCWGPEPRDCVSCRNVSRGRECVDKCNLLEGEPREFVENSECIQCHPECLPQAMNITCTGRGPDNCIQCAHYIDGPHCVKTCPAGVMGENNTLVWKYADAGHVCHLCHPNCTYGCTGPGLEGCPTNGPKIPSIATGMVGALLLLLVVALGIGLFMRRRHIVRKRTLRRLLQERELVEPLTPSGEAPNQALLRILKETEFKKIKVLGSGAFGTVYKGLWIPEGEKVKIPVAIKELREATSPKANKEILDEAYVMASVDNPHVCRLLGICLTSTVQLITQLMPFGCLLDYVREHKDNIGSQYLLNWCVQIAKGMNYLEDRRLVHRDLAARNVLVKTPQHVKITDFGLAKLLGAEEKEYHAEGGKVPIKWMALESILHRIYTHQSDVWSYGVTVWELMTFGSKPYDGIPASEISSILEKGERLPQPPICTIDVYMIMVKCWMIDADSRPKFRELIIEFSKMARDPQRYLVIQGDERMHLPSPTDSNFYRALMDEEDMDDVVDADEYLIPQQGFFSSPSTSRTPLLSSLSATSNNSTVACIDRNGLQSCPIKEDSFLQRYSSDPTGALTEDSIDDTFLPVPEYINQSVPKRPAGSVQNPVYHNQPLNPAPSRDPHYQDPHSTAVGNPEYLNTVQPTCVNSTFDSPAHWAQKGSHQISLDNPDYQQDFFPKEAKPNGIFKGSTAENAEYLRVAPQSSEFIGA

For the molecule `C#CCNCc1ccccc1`, the composite z-score in assay [1] was -0.375; in assay [2], -0.192; in [3], -0.288; in assay [5] it was 0.2; in assay [6], 0.539; in [7] it was 0.397. Further, the composite z-score worked out at 0.349 in assay [8], 0.183 in assay [9] and 0.209 in assay [10]. In addition, the z-score in assay [4] was 0.258 (inactive).

Turning to `[N-]=[N+]=Nc1ccccc1[C@H]1OC(c2ccc(OCCCO)cc2)=N[C@@]1(Cc1ccccc1)C(=O)N1CCOCC1`, the composite z-score in assay [1] amounted to 1.43; in assay [2], 1.14; in assay [3] it was 1.08; in assay [5], 1.31; in assay [6], 0.921; in assay [7], 0.73. The composite z-score is 1.07 in assay [8], 0.477 in assay [9] and 1.11 in [10]. The z-score in [4] was 0.439 (inactive).

Consider `Cc1ccc([C@H]2C(C(=O)O)=CCN2S(=O)(=O)c2ccc(C)cc2)cc1`, for which the composite z-score in assay [1] is 0.487; in [2], 0.215; in [3] it was 0.761; in assay [5], 0.214; in assay [6], 0.47; in assay [7] it was -0.327. Besides, the composite z-score in [8] is 0.312; in assay [9] it was -0.345; in assay [10], 1.03. Besides, the z-score in [4] was 0.0638 (inactive).

Take `O=C1N(CCS(=O)(=O)c2ccccc2)c2ccccc2[C@@H]2OC(c3ccc(OCCCO)cc3)=N[C@]12Cc1ccccc1`: the composite z-score worked out at 1.49 in assay [1]; 0.0733 in assay [2]; 0.393 in [3]; 0.379 in assay [5]; 1.28 in assay [6]; 0.542 in assay [7]. Further, the composite z-score in assay [8] stood at 1.29; in assay [9], 0.432; in assay [10] it was 0.995. In addition, the z-score in assay [4] was -0.917 (inactive).

In the case of `CCCCC(=C=CC[C@H](O)c1cccc(OCCO)c1)C[C@H](O)c1ccccn1`, the composite z-score in [1] is 0.827; in assay [2] it was -0.218; in assay [3], -0.302; in [5], 0.453; in assay [6], -0.364; in assay [7], 0.0715. The composite z-score in assay [8] worked out at 0.0048; in assay [9], 0.296; in [10], 0.434. Besides, the z-score in assay [4] was -2.17 (inactive).

For the molecule `CN(C)C(=O)[C@]1(Cc2ccccc2)N=C(c2ccc(OCCCO)cc2)O[C@@H]1c1ccccc1N=[N+]=[N-]`, the composite z-score in [1] turned out to be 0.684; in assay [2] it was 0.74; in assay [3], 1.05; in [5], 1.5; in assay [6], 1.3; in [7] it was 0.382. Moreover, the composite z-score in assay [8] amounted to 0.817; in assay [9], 0.173; in [10], 1.25. In addition, the z-score in assay [4] was -0.968 (inactive).

Turning to `CC(C)N1CC=CC23O[C@@H]4C=CCOC(=O)[C@@H]4[C@H]2C(=O)N(CCCCCO)[C@@H]3C1=O` (stereo not given in full), the composite z-score is 0.818 in assay [1]; -0.288 in assay [2]; 0.248 in assay [3]; -0.927 in assay [5]; -0.69 in assay [6]; -0.0616 in [7]. In addition, the composite z-score in assay [8] was -0.266; in assay [9] it was -0.758; in assay [10] it was 0.66. Besides, in assay [4], the z-score is -1.54 (inactive).

In the case of `CC(C)CNC(=O)[C@@]1(Cc2ccccc2I)c2ccccc2C(=O)N(Cc2ccccc2C(F)(F)F)[C@H]1c1ccc(CO)cc1`, the composite z-score in assay [1] is -0.164; in assay [2], 0.104; in [3], 0.836; in assay [5] it was 0.122; in assay [6] it was -0.95; in [7], -1.17. In addition, the results for the composite z-score in assay [8], in [9] and in assay [10] were -0.978, -0.822 and 0.598, respectively. For the same molecule, the z-score in assay [4] is 0.368 (inactive).

For `CC(C)[C@@H](C(=O)O)n1cc(C2(O)CCCCC2)nn1`, the composite z-score in assay [1] was 0.221; in [2], -0.184; in assay [3], -0.55; in [5], 0.928; in assay [6], 1.09; in [7], 0.15. For the same molecule, the composite z-score in assay [8] was 0.457; in assay [9] it was 0.301; in assay [10] it was -0.352. Besides, the z-score in [4] is -0.291 (inactive).

On to `[N-]=[N+]=Nc1ccccc1C[C@]1(C(=O)N2CCCCC2)COC(c2ccc(OCCCO)cc2)=N1`, for which the composite z-score is -0.315 in [1]; 0.149 in assay [2]; 0.89 in assay [3]; 1.28 in [5]; 1.3 in assay [6]; -0.214 in [7]. Further, the composite z-score was 0.615 in [8], -0.482 in assay [9] and 1.01 in [10]. Also, in assay [4], the z-score is -0.806 (inactive).

On to `COC(=O)[C@@]1(Cc2ccc(OC)cc2)[C@H]2c3cc(C(=O)N4CCCC4)n(CCCNc4ncc(C(F)(F)F)cc4Cl)c3C[C@H]2CN1C(=O)c1ccccc1`, for which the composite z-score in assay [1] is 0.596; in assay [2], 1.63; in assay [3], 0.941; in [5] it was 0.595; in [6] it was 0.673; in assay [7], 0.659. For the same molecule, the composite z-score in [8] came to 0.95; in assay [9], 0.244; in [10] it was 1.11. Further, the z-score in assay [4] is -2.98 (inactive).

`CC1CC/C=C\[C@H]2OC34C=CCN(Cc5ccccc5)C(=O)[C@H]3N(C(C)CO)C(=O)[C@@H]4C2C(=O)O1` (stereo not given in full): the composite z-score in [1] was -0.588; in [2], -0.169; in assay [3] it was -0.506; in assay [5], 0.0204; in [6], -0.444; in [7] it was -0.492. The figures for the composite z-score in assay [8], in assay [9] and in assay [10] were 0.196, 0.33 and 0.951, respectively. In addition, in [4], the z-score is 0.441 (inactive).

As to `O=C(O)C1N=C(c2ccc(OCCCO)cc2)N(c2ccccc2)O1` (stereo not given), the composite z-score in [1] stood at 0.524; in assay [2], 0.187; in assay [3], 0.391; in [5] it was 1.22; in assay [6], 0.472; in assay [7] it was 0.327. The composite z-score in [8] was 0.285; in assay [9] it was -0.0405; in assay [10] it was 0.712. In [4], the z-score was -0.303 (inactive).
